# Measured values as given in paper PMC13541613, “GHT-SELEX demonstrates unexpectedly high intrinsic sequence specificity and complex DNA binding of many human transcription factors”.
# Tests used:
# Assay in all cases: HT-SELEX; 20 mM HEPES pH 7, 140 mM KCl, 5 mM NaCl, 1 mM K2HPO4, 2 mM MgSO4, 100 uM EGTA, ZnSO4, 0.1% Tween20; room temperature, 1 h; high values mean tight binding
# Conditions in all cases: protein: ivt; tags: eGFP (N-terminal); dsDNA, one strand shown
# [1] = target: ZNF721 full-length (Homo sapiens, UniProt Q8TF20-2 1-923)
# Chain of ZNF721 full-length (Q8TF20 other isoform, or with tags, fused parts or gaps): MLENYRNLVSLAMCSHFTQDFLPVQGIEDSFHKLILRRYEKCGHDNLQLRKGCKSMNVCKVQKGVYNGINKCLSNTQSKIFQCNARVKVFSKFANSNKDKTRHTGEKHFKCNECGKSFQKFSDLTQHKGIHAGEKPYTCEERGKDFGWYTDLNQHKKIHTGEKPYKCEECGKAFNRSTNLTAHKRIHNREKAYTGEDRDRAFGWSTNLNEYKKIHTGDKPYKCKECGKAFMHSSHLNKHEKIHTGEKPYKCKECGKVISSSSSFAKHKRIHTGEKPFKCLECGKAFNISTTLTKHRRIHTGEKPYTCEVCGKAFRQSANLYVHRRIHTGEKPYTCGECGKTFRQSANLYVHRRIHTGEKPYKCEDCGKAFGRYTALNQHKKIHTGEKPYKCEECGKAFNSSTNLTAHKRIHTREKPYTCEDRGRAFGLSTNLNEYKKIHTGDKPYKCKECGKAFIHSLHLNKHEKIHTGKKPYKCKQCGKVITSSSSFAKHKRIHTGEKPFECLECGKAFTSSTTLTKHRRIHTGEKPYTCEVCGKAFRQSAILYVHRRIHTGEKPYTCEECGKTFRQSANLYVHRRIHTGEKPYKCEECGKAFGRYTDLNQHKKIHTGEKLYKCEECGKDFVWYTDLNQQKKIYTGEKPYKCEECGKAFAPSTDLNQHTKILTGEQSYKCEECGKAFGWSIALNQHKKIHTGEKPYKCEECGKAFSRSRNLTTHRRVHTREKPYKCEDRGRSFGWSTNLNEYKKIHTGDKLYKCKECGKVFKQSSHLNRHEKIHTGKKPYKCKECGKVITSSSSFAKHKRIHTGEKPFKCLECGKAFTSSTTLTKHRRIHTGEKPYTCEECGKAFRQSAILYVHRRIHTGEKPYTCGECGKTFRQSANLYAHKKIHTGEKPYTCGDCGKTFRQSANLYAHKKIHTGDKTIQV
# Outline: (§1)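 Tagged transcription factor, expressed in HEK293 lysate or cell-free extract as a full-length protein or DNA-binding-domain fragment, was held on beads. It bound a randomized 40-base DNA library during 1 h at room temperature in low-stringency HEPES/KCl buffer with Tween20. Eluted DNA went through successive PCR cycles and Illumina sequencing of ~3 million 60 bp reads per sample. A higher relative k-mer count in the selected reads denotes tighter binding.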
# [2] = target: ZNF721 DBD1 (Homo sapiens, UniProt Q8TF20-2 29-461)
# Chain of ZNF721 DBD1 (Q8TF20 17-449): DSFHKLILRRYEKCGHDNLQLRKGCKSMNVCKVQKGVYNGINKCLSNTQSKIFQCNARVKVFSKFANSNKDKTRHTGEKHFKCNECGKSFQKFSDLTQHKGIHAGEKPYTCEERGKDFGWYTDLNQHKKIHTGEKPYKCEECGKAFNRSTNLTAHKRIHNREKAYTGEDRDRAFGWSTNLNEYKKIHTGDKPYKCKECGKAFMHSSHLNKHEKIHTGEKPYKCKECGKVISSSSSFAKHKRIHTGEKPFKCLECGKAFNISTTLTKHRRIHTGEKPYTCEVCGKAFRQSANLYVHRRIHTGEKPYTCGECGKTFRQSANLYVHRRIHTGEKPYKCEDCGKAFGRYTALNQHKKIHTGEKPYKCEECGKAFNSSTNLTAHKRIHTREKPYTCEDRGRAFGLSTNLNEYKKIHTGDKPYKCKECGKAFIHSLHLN
# Outline: as §1
# [3] = target: ZNF721 DBD2 (Homo sapiens, UniProt Q8TF20-2 395-923)
# Chain of ZNF721 DBD2 (Q8TF20 383-911): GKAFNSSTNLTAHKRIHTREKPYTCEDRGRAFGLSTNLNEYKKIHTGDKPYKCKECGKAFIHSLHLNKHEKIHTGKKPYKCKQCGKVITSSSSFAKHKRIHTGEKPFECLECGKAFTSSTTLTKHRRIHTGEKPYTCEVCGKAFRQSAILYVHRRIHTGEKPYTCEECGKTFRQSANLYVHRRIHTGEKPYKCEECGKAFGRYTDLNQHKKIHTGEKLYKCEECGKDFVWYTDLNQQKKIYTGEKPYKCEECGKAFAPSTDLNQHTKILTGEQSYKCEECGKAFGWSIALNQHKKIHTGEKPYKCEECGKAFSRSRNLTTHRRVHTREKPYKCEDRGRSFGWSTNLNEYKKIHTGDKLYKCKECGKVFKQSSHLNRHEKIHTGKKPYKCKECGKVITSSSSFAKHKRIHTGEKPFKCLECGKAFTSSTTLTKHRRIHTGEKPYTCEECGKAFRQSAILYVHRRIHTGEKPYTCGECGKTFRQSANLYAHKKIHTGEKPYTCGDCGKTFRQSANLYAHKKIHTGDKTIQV
# Outline: as §1
Sequence,binding signal [1] [relative 10-mer count],binding signal [2] [relative 10-mer count],binding signal [3] [relative 10-mer count]
CCCACCCCTC,0.188,0.01,0.00527
CCCCGCCACC,0.266,0.0105,0.00336
CCCTGCCCCC,0.166,0.00642,0.00264
CCCGCCCCAC,0.207,0.00784,0.00252
CATACCCAAA,0.103,0.00583,0.0665
CGCTTTTTTC,0.258,0.0622,0.0303
AAGCTGCACC,0.143,0.0827,0.0024
CCGACCACCC,0.119,0.00495,0.00443
CCGCCCCCCG,0.128,0.0039,0.0024
CCACCACGCC,0.105,0.00316,0.00587
CAACAAAACA,0.111,0.00174,0.116
CAAAAAAGCA,0.259,0.00725,0.17
CCCCCCTCCC,0.304,0.0139,0.00372
CCGCCCCCTC,0.128,0.00573,0.00324
GGGGGGGGGA,0.116,0.00486,0.00192
CGACCCCCCC,0.113,0.00427,0.0018
CCACCCCCAA,0.118,0.00546,0.00491
AGGGGGGTGG,0.157,0.00835,0.00407
CCGCCGCCCC,0.169,0.00546,0.00168
CCCTCCCCAC,0.217,0.00977,0.00863

Sequence,binding signal [1] [relative 10-mer count],binding signal [2] [relative 10-mer count],binding signal [3] [relative 10-mer count]
AACAAAAAAA,0.116,0.0078,0.069
CCACCATCCC,0.162,0.0055,0.00443
CCCACCCACA,0.171,0.00688,0.00959
CAACCCCCAC,0.108,0.00417,0.00216
AGTGTCTCCA,0.147,0.0423,0.282
CCCCAACCCC,0.283,0.0104,0.00288
CCCCCTCCCC,0.331,0.0149,0.00455
CACCCCCCAC,0.248,0.0103,0.00527
AAAAGCAGTA,0.17,0.0204,0.117
AAAAAAGCGC,0.115,0.0212,0.015
CCCCCCGCCG,0.104,0.00303,0.0024
CACCACCCCC,0.276,0.0117,0.0024
CTCCCACCCC,0.224,0.0128,0.00455
CCCAACCACC,0.17,0.00752,0.00539
CACAAAAAAG,0.102,0.00853,0.0405
CACCCCATCC,0.11,0.00372,0.00575
CCCCACCACA,0.148,0.00505,0.00527
CCGTCCCACC,0.123,0.00546,0.00312
ACGCTTCATA,0.122,0.2,0.00108
AAAAACAAGC,0.123,0.0116,0.0483

Sequence,binding signal [1] [relative 10-mer count],binding signal [2] [relative 10-mer count],binding signal [3] [relative 10-mer count]
CCCCAACACC,0.114,0.00417,0.00324
AGCGTCTCCT,0.109,0.0353,0.194
CCCCTCCCTC,0.159,0.00789,0.00336
ACCCCGCCAC,0.107,0.00482,0.00264
AGGGTGGGTG,0.158,0.0094,0.00515
AGGATACACT,0.17,0.0907,0.116
CCCATCCCCC,0.185,0.00716,0.00312
CCCCCCCATC,0.115,0.00358,0.00324
CCCACCCCCC,0.427,0.0183,0.00384
CACCCCACCC,0.31,0.012,0.0036
CCCCACCCCG,0.186,0.00784,0.00384
CACCCCCTCC,0.159,0.00899,0.00719
TCCCCCCCCA,0.116,0.005,0.00264
AAGGGGTGGG,0.102,0.00546,0.00395
CCACCCACCA,0.237,0.00977,0.00791
CACCCCACCA,0.182,0.00725,0.00587
GGCGGGGGGA,0.126,0.00619,0.0024
ACCCTCCCCC,0.176,0.00766,0.00575
AAAGCAGGGT,0.272,0.00115,0.337
CCCCGCCCCC,0.297,0.0122,0.00228
